The panel holds about 79,000 compounds, 15% with a hit somewhere; the sample as a whole holds those more often. A number with no mark means an inactive call. The source made the active and inactive calls. Cut-off read from the data, not from the text of the source: active = growth inhibition above about 70%; inactive = the rest.
Legend:
[1] = NCI Yeast Anticancer Drug Screen. Data for the rad52 strain (AID 147);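 note: 0% = growth of vehicle-treated control cultures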; conditions: S. cerevisiae rad52 mutant growth inhibition, stronger effect = higher value
Method in brief: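 DNA repair-defective yeast; compound exposure; growth scored against vehicle controls.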

[2] = NCI Yeast Anticancer Drug Screen. Data for the wt1 strain (AID 149);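 note: 0% = growth of vehicle-treated wt1 cultures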; conditions: S. cerevisiae wt1 strain (SPY 50644) growth inhibition, stronger effect = higher value
Method in brief: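 Using yeast strain wt1, compound-induced growth inhibition was determined against vehicle-treated cultures.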

[3] = NCI Yeast Anticancer Drug Screen. Data for the rad50EPP+ strain (AID 151);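 note: 0% = growth of vehicle-treated control cultures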; conditions: S. cerevisiae rad50 mutant strain, stronger effect = higher value
Method in brief: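 rad50EPP+ yeast treated with test compounds. Readout: growth vs vehicle control.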

[4] = NCI Yeast Anticancer Drug Screen. Data for the rad50 strain (AID 155);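 note: 0% = growth of vehicle-only cultures of the same strain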; conditions: S. cerevisiae rad50 strain growth inhibition, stronger effect = higher value
Method in brief: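 Relative growth inhibition (compound vs vehicle) was measured in yeast with a defined repair-gene alteration.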

[5] = NCI Yeast Anticancer Drug Screen. Data for the mec2-1 strain (AID 157); conditions: S. cerevisiae mec2-1 strain, stronger effect = higher value
Method in brief: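 Growth inhibition is read against vehicle-treated controls after compound exposure of the mec2-1 yeast strain, which is defective in DNA damage repair or cell cycle control.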

[6] = NCI Yeast Anticancer Drug Screen. Data for the rad14 strain (AID 159);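 note: 0% = growth of vehicle-treated control cultures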; conditions: S. cerevisiae rad14 strain growth inhibition, stronger effect = higher value
Method in brief: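 Screen for anticancer potential: a yeast strain altered in DNA damage repair is grown with compound, and reduced growth is quantified against vehicle controls.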

[7] = NCI Yeast Anticancer Drug Screen. Data for the sgs1 mgt1 strain (AID 161);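 note: 0% = growth of cultures given vehicle only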; conditions: S. cerevisiae sgs1 mgt1 strain, stronger effect = higher value
Method in brief: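 Yeast cells carrying a defined DNA-repair defect were exposed to test compounds. Growth inhibition was measured relative to vehicle-treated controls.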

[8] = NCI Yeast Anticancer Drug Screen. Data for the CLN2oe strain (AID 163);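 note: 0% = growth of vehicle-only control cultures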; conditions: S. cerevisiae CLN2oe strain, stronger effect = higher value
Method in brief: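 Compound-treated yeast; growth vs vehicle ctrl = % inhibition. Genetically altered strain (cell-cycle control).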

[9] = NCI Yeast Anticancer Drug Screen. Data for the cln2 rad14 strain (AID 165);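 note: 0% = growth equal to vehicle treated cultures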; conditions: S. cerevisiae cln2 rad14 strain, stronger effect = higher value
Method in brief: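 Growth inhibition, relative to vehicle-treated controls, is the read-out. The test organism is a yeast strain with defined genetic alterations, cln2 rad14.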

[10] = NCI Yeast Anticancer Drug Screen. Data for the bub3 strain (AID 167); conditions: S. cerevisiae bub3 mutant strain, stronger effect = higher value
Method in brief: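 Screening used yeast with an engineered genetic alteration affecting cell cycle control. Compound-exposed cultures were compared with vehicle cultures, and reduced growth was taken as inhibition.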

[11] = NCI Yeast Anticancer Drug Screen. Data for the wt2 strain (AID 169);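 note: 0% = growth of vehicle-treated yeast cultures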; conditions: S. cerevisiae wt2 strain growth inhibition, stronger effect = higher value
Method in brief: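 Compound exposure of yeast; growth compared with vehicle controls; inhibition reported.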

[12] = NCI Yeast Anticancer Drug Screen. Data for the mlh1 strain (AID 171);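 note: 0% = growth of vehicle-treated control cultures of the same strain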; conditions: S. cerevisiae mlh1 strain growth inhibition, stronger effect = higher value
Method in brief: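 Compounds are applied to a genetically altered yeast strain, and its growth is compared with that of vehicle-treated cultures to give percent inhibition.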

[13] = NCI Yeast Anticancer Drug Screen. Data for the sgs1 strain (AID 173);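 note: 0% = growth of vehicle-only control cultures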; conditions: S. cerevisiae sgs1 mutant, stronger effect = higher value
Method in brief: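 Compounds applied to genetically altered yeast; growth compared with vehicle-treated cultures to give % inhibition.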

[14] = NCI Yeast Anticancer Drug Screen. Data for the mlh1 rad18 strain (AID 175); conditions: S. cerevisiae mlh1 rad18 strain growth inhibition, stronger effect = higher value
Method in brief: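 Cells of a genetically altered yeast strain, deficient in DNA damage repair, were treated with compound. Their growth was then compared with that of vehicle-treated cultures to give inhibition.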

[15] = NCI Yeast Anticancer Drug Screen. Data for the rad18 strain (AID 177); conditions: S. cerevisiae rad18 mutant growth inhibition, stronger effect = higher value
Method in brief: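 Compounds are applied to a repair-deficient yeast strain, and growth is compared with that of vehicle-treated cultures to give percent inhibition.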

[16] = at 5.0 µM (retest, dose inferred, filed as 0.5)
[17] = at 50.0 µM (retest, dose inferred, filed as 5.0)

Work on CN(C)Cc1cccc(CN(C)C)[c]1[Sn]([Br])([c]1ccccc1)[c]1ccccc1 yielded a growth inhibition ([1]; at 1.2 µM) of 28%, a growth inhibition ([1]; at 3.7 µM) of 45% and a growth inhibition ([1]; at 11.0 µM) of 57%. The growth inhibition ([1]; at 33.0 µM) was 74% (active), the growth inhibition ([1]; at 100.0 µM) was 97% (active) and the growth inhibition ([2]; at 1.2 µM) was 20%. For the same molecule, the growth inhibition ([2]; at 3.7 µM) was 36%, the growth inhibition ([2]; at 11.0 µM) was 49% and the growth inhibition ([2]; at 33.0 µM) was 58%. For the same molecule, the growth inhibition ([2]; at 100.0 µM) was 96% (active), the growth inhibition ([3]; at 1.2 µM) was 19% and the growth inhibition ([3]; at 3.7 µM) was 32%. The growth inhibition ([3]; at 11.0 µM) was 30%, the growth inhibition ([3]; at 33.0 µM) was 36% and the growth inhibition ([3]; at 100.0 µM) was 39%. It also gave a growth inhibition ([4]; at 1.2 µM) of 30%, a growth inhibition ([4]; at 3.7 µM) of 62% and a growth inhibition [4, 16] of 44%. The growth inhibition ([4]; at 11.0 µM) was 69%, the growth inhibition ([4]; at 33.0 µM) was 82% (active) and the growth inhibition [4, 17] was 94% (active). The growth inhibition ([4]; at 50.0 µM) was 81.8% (active), the growth inhibition ([4]; at 100.0 µM) was 97% (active) and the growth inhibition ([5]; at 1.2 µM) was 2%. The growth inhibition ([5]; at 3.7 µM) was 22%, the growth inhibition [5, 16] was 47% and the growth inhibition ([5]; at 11.0 µM) was 42%. The growth inhibition ([5]; at 33.0 µM) was 56%, the growth inhibition [5, 17] was 98% (active) and the growth inhibition ([5]; at 50.0 µM) was 86.2% (active). For the same molecule, the growth inhibition ([5]; at 100.0 µM) was 94% (active), the growth inhibition ([6]; at 1.2 µM) was -3% and the growth inhibition ([6]; at 3.7 µM) was 17%. For the same molecule, the growth inhibition ([6]; at 11.0 µM) was 27%, the growth inhibition ([6]; at 33.0 µM) was 78% (active) and the growth inhibition ([6]; at 100.0 µM) was 97% (active). For the same molecule, the growth inhibition [7, 16] was 18%, the growth inhibition [7, 17] was 95% (active) and the growth inhibition ([7]; at 50.0 µM) was 88.8% (active). For the same molecule, the growth inhibition ([8]; at 1.2 µM) was -8%, the growth inhibition ([8]; at 3.7 µM) was 1% and the growth inhibition ([8]; at 11.0 µM) was 15%. For the same molecule, the growth inhibition ([8]; at 33.0 µM) was 30%, the growth inhibition ([8]; at 100.0 µM) was 91% (active) and the growth inhibition [9, 16] was 13%. For the same molecule, the growth inhibition [9, 17] was 66%, the growth inhibition ([9]; at 50.0 µM) was 86.9% (active) and the growth inhibition ([10]; at 1.2 µM) was -7%. It also gave a growth inhibition ([10]; at 3.7 µM) of 6%, a growth inhibition [10, 16] of 32% and a growth inhibition ([10]; at 11.0 µM) of 18%. The growth inhibition ([10]; at 33.0 µM) was 50%, the growth inhibition [10, 17] was 95% (active) and the growth inhibition ([10]; at 50.0 µM) was 88.8% (active). For the same molecule, the growth inhibition ([10]; at 100.0 µM) was 95% (active), the growth inhibition ([11]; at 1.2 µM) was 10% and the growth inhibition ([11]; at 3.7 µM) was 13%. For the same molecule, the growth inhibition ([11]; at 11.0 µM) was 41%, the growth inhibition ([11]; at 33.0 µM) was 87% (active) and the growth inhibition ([11]; at 100.0 µM) was 97% (active). For the same molecule, the growth inhibition ([12]; at 1.2 µM) was -2%, the growth inhibition ([12]; at 3.7 µM) was 23% and the growth inhibition ([12]; at 11.0 µM) was 37%. The growth inhibition ([12]; at 33.0 µM) was 60%, the growth inhibition ([12]; at 100.0 µM) was 96% (active) and the growth inhibition ([13]; at 1.2 µM) was 8%. The growth inhibition ([13]; at 3.7 µM) was 44%, the growth inhibition ([13]; at 11.0 µM) was 66% and the growth inhibition ([13]; at 33.0 µM) was 81% (active). For the same molecule, the growth inhibition ([13]; at 100.0 µM) was 97% (active), the growth inhibition [14, 16] was 44% and the growth inhibition [14, 17] was 98% (active). The growth inhibition ([14]; at 50.0 µM) was 90.7% (active), the growth inhibition ([15]; at 1.2 µM) was 42% and the growth inhibition ([15]; at 3.7 µM) was 67%. The growth inhibition ([15]; at 11.0 µM) was 74% (active), the growth inhibition ([15]; at 33.0 µM) was 82% (active) and the growth inhibition ([15]; at 100.0 µM) was 97% (active).

Source: PubChem BioAssay (NCI)
